Holding throughout (experiment): cell viability relative to vehicle control; higher = less cytotoxic
Common to all, as to conditions: 10 µM

For test [1], the system named is K562. Summed up: (§1)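 CRISPR-edited mutant clones and isogenic wild-type clones from four leukaemia lines were screened against Selleck bioactive, kinase and epigenetic probe libraries, with identity-inconsistent compounds excluded. Each compound was acoustically dispensed at a single 10 µM dose into 384-well plates holding 2000 cells in 50 µL medium per well. After 48 h the supernatant was removed and CellTiter-Glo luminescence was read. Viability was expressed as percent of the on-plate vehicle control and analysed in Genedata Screener.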

Test [2] has as its system MARIMO. An outline of the steps:
as §1

Test [3] relates to MOLM14. An outline of the steps:
as §1

In test [4] the test system is OCI-AML2. An outline of the steps:
as §1

Structures are written as SMILES. “And” between values parts separate entries of the source, which are not always exact repeats. Equal values may be shown once. Where a name gives a salt, the structure may show the parent alone.

`CCOC(=O)C1=C[C@]2(CC)CCCN3CCc4c(n1c1ccccc41)[C@@H]32` [Vinpocetine (Cavinton)]: the cell viability in test [1] (SRSF2 genotype: SRSF2 P95H/wt) was 93.6% and 101%; in test [1] (SRSF2 genotype: SRSF2 wt/wt) it was 95.6%; in test [2] (SRSF2 genotype: SRSF2 P95H/wt), 96.5%; in test [2] (SRSF2 genotype: SRSF2 wt/wt), 110%; in test [3] (SRSF2 genotype: SRSF2 P95H/wt), 101%; in test [3] (SRSF2 genotype: SRSF2 wt/wt), 101%. Also, the cell viability in test [4] (SRSF2 genotype: P95H/wt) worked out at 89.5%; in test [4] (SRSF2 genotype: wt/wt), 101%.
`COC(=O)C1=COC(OC2OC(CO)C(O)C(O)C2O)C2C(C)CC(=O)C12O` (stereo not given) [Hastatoside]: the cell viability in test [1] (SRSF2 genotype: SRSF2 P95H/wt) is 108% and 101%; in test [1] (SRSF2 genotype: SRSF2 wt/wt) it was 107%; in test [2] (SRSF2 genotype: SRSF2 P95H/wt), 104%; in test [2] (SRSF2 genotype: SRSF2 wt/wt) it was 99.3%; in test [3] (SRSF2 genotype: SRSF2 P95H/wt), 108%; in test [3] (SRSF2 genotype: SRSF2 wt/wt) it was 104%. The cell viability in test [4] (SRSF2 genotype: P95H/wt) was determined as 99.5%; in test [4] (SRSF2 genotype: wt/wt), 102%.
For the compound `CC(C)NCC(O)c1ccc(O)c(O)c1` (stereo not given) [Isoprenaline hydrochloride], the cell viability was 92.4% and 104% in test [1] (SRSF2 genotype: SRSF2 P95H/wt); 96.9% in test [1] (SRSF2 genotype: SRSF2 wt/wt); 98.4% in test [2] (SRSF2 genotype: SRSF2 P95H/wt); 100% in test [2] (SRSF2 genotype: SRSF2 wt/wt); 89.7% in test [3] (SRSF2 genotype: SRSF2 P95H/wt); 96.5% in test [3] (SRSF2 genotype: SRSF2 wt/wt). Moreover, the cell viability came to 104% in test [4] (SRSF2 genotype: P95H/wt) and 101% in test [4] (SRSF2 genotype: wt/wt).
On to `CC1=CC(=O)NS(=O)(=O)O1` [Acesulfame Potassium], for which the cell viability in test [1] (SRSF2 genotype: SRSF2 P95H/wt) is 96.3% and 96.7%; in test [1] (SRSF2 genotype: SRSF2 wt/wt), 96.3%; in test [2] (SRSF2 genotype: SRSF2 P95H/wt), 98.1%; in test [2] (SRSF2 genotype: SRSF2 wt/wt) it was 94.4%; in test [3] (SRSF2 genotype: SRSF2 P95H/wt), 98.9%; in test [3] (SRSF2 genotype: SRSF2 wt/wt), 97.8%. Also, the values for the cell viability in test [4] (SRSF2 genotype: P95H/wt) and in test [4] (SRSF2 genotype: wt/wt) were 89.1% and 105%, respectively.
As to `CNC(=O)c1cc(Oc2ccc(NC(=O)Nc3ccc(Cl)c(C(F)(F)F)c3)c(F)c2)ccn1` [Regorafenib (BAY 73-4506)], the cell viability is 17.6% and 21.9% in test [1] (SRSF2 genotype: SRSF2 P95H/wt); 14.9% in test [1] (SRSF2 genotype: SRSF2 wt/wt); 29.2% in test [2] (SRSF2 genotype: SRSF2 P95H/wt); 28% in test [2] (SRSF2 genotype: SRSF2 wt/wt); 16.6% in test [3] (SRSF2 genotype: SRSF2 P95H/wt); 13.1% in test [3] (SRSF2 genotype: SRSF2 wt/wt). In addition, the cell viability in test [4] (SRSF2 genotype: P95H/wt) was found to be 23.1%; in test [4] (SRSF2 genotype: wt/wt), 22.8%.
For `COc1cccc(C(N)=O)c1` [3-Methoxybenzamide], the cell viability in test [1] (SRSF2 genotype: SRSF2 P95H/wt) is 106% and 99.6%; in test [1] (SRSF2 genotype: SRSF2 wt/wt) it was 111%; in test [2] (SRSF2 genotype: SRSF2 P95H/wt) it was 104%; in test [2] (SRSF2 genotype: SRSF2 wt/wt), 102%; in test [3] (SRSF2 genotype: SRSF2 P95H/wt), 103%; in test [3] (SRSF2 genotype: SRSF2 wt/wt), 107%. Besides, the cell viability in test [4] (SRSF2 genotype: P95H/wt) was 101%; in test [4] (SRSF2 genotype: wt/wt), 115%.
Consider `CS(=O)(=O)CCNCc1ccc(-c2ccc3ncnc(Nc4ccc(OCc5cccc(F)c5)c(Cl)c4)c3c2)o1` [Lapatinib], for which the cell viability in test [1] (SRSF2 genotype: SRSF2 P95H/wt) was 40.9% and 35.3%; in test [1] (SRSF2 genotype: SRSF2 wt/wt) it was 35.8%; in test [2] (SRSF2 genotype: SRSF2 P95H/wt) it was 83.2%; in test [2] (SRSF2 genotype: SRSF2 wt/wt), 77.6%; in test [3] (SRSF2 genotype: SRSF2 P95H/wt), 75.4%; in test [3] (SRSF2 genotype: SRSF2 wt/wt) it was 75.6%. Also, the cell viability in test [4] (SRSF2 genotype: P95H/wt) is 22.2%; in test [4] (SRSF2 genotype: wt/wt), 45.5%.
Take `CCOC(=O)c1ccc(N)cc1` [Benzocaine]: the cell viability in test [1] (SRSF2 genotype: SRSF2 P95H/wt) was 92% and 83.9%; in test [1] (SRSF2 genotype: SRSF2 wt/wt), 94.2%; in test [2] (SRSF2 genotype: SRSF2 P95H/wt), 84%; in test [2] (SRSF2 genotype: SRSF2 wt/wt), 91.7%; in test [3] (SRSF2 genotype: SRSF2 P95H/wt), 87.9%; in test [3] (SRSF2 genotype: SRSF2 wt/wt), 92.4%. Also, the cell viability worked out at 91.4% in test [4] (SRSF2 genotype: P95H/wt) and 94.6% in test [4] (SRSF2 genotype: wt/wt).
For the compound `C[N+]1(C)[C@@H]2CC[C@H]1C[C@@H](OC(=O)C(O)c1ccccc1)C2` (stereo not given in full) [Homatropine Methylbromide], the cell viability is 103% and 100% in test [1] (SRSF2 genotype: SRSF2 P95H/wt); 101% in test [1] (SRSF2 genotype: SRSF2 wt/wt); 106% in test [2] (SRSF2 genotype: SRSF2 P95H/wt); 114% in test [2] (SRSF2 genotype: SRSF2 wt/wt); 102% in test [3] (SRSF2 genotype: SRSF2 P95H/wt); 104% in test [3] (SRSF2 genotype: SRSF2 wt/wt). The cell viability in test [4] (SRSF2 genotype: P95H/wt) is 92.9%; in test [4] (SRSF2 genotype: wt/wt), 105%.
Take `CC(N)C12CC3CC(CC(C3)C1)C2` (stereo not given) [Rimantadine (Flumadine)]: the cell viability is 101% and 98.2% in test [1] (SRSF2 genotype: SRSF2 P95H/wt); 108% in test [1] (SRSF2 genotype: SRSF2 wt/wt); 98.9% in test [2] (SRSF2 genotype: SRSF2 P95H/wt); 104% in test [2] (SRSF2 genotype: SRSF2 wt/wt); 99.8% in test [3] (SRSF2 genotype: SRSF2 P95H/wt); 102% in test [3] (SRSF2 genotype: SRSF2 wt/wt). Also, the cell viability in test [4] (SRSF2 genotype: P95H/wt) was determined as 89.8%; in test [4] (SRSF2 genotype: wt/wt) it was 96.6%.

Usually cell viability stands for a read-out of living cells in per cent, often relative to untreated cells.
